# Rows were chosen to be rich in hits. Some 2.1% of all compounds tested hit in one or more screens of this group.
# S1P2 antag = human S1P2 receptor antagonists, primary screen, cell-based; cell-based S1P2 antagonist assay, inhibition at 5 uM; actives 0.21% (n = 97,000); AID 736, 2007; inhibition, % at 5 µM; in the data active means inhibition above about 45%;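 further: CRE beta-lactamase reporter cells expressing human S1P2 stimulated with S1P; 0% = agonist at EC80 alone and 100% = agonist plus reference antagonist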
# GALR2 agonist = GALR2 receptor agonists, primary screen, cell-based | Galanin receptor type 2 (Homo sapiens), O43603 | GALR2-expressing cells, agonist activation read-out | activation, % (test concentration not listed) | actives 0.48% (n = 140,000) | AID 803, 2007; in the data active means activation above about 5%, passing the limit was not always enough;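 further: 0% = vehicle buffer wells and 100% = reference agonist at full effect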
# S1P2 ag = S1P2 receptor agonists, primary screen, cell-based; S1P2-expressing cell line, agonist reporter read-out; activation, % at 4.5 µM; actives 0.46% (n = 97,000); AID 729, 2007; in the data active means activation above about 16%;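 further: 0% = vehicle low control and 100% = maximal reference agonist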
# GALR2 blocker = GALR2 antagonists in receptor-expressing cells, primary screen. Galanin receptor type 2 (Homo sapiens), O43603. antagonist mode. inhibition, % at 4 µM. actives 0.39% (n = 140,000); in the data active means inhibition above about 27%;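 further: cells stimulated with galanin 1-16 at roughly its EC80; 0% = agonist challenge control and 100% = basal control without agonist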
# DAT uptake mod = changed hDAT dopamine uptake under cocaine IC80, either direction, primary screen, cocaine antagonist project, cell-based, LLC-PK1 hDAT, [14C]-dopamine uptake, MLSMR. Sodium-dependent dopamine transporter (Homo sapiens), Q01959. LLC-PK1 hDAT cells, [14C]-dopamine uptake with cocaine IC80; actives deviate in either direction. B-score at 10 µM. actives 1.3% (n = 110,000). AID 449768, 2010;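 active means Z score or B-score, a plate-position-corrected score, falls beyond the plate's 99.7% confidence bounds, in either direction; inactive means both scores lie inside the 99.7% bounds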;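 further: scored against the spread of the other compound wells on the same plate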
# Target sequence (Q01959 whole entry, looked up): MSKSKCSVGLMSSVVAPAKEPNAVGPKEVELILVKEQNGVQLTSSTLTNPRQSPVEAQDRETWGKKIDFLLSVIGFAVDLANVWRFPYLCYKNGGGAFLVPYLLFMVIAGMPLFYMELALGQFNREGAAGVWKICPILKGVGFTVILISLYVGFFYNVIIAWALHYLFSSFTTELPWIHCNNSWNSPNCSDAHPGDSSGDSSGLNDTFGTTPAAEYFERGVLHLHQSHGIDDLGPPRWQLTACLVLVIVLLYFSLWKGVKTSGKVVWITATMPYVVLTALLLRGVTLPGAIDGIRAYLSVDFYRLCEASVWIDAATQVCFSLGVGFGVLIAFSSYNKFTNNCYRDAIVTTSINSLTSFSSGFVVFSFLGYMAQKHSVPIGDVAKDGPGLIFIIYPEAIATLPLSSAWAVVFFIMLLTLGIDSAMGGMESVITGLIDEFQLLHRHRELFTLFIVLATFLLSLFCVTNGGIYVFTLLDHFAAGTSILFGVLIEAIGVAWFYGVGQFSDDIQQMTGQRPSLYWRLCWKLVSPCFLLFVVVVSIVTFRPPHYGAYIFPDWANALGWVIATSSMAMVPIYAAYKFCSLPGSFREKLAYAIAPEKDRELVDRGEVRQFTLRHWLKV
# Active calls of the source: *; · = not tested or not shown.
SMILES,S1P2 antag,GALR2 agonist,S1P2 ag,GALR2 blocker,DAT uptake mod
C=CCC1(C#N)C(SC)=NC2=C(C(=O)CC(C)(C)C2)C1c1ccc(Br)cc1 (configuration not stated),·,0,·,10,·
CCN(CC)c1ccc(-c2nn3c(-c4ccccc4OC)nnc3s2)cc1,3,6.8*,4,11,0.79
CCCCCc1c2c(cc(O)c1C(=O)O)OC(=O)c1c(cc(OC)cc1C(=O)CCCC)O2,·,·,·,·,5.3*
COc1cc2c(cc1OC)/C(=C/C#N)NC(C)(C)C2,-42,0,26*,-12,0.66
COc1cccc(Oc2nnnn2-c2ccccc2)c1,-18,-2,-2,0,0.015
Cc1cc2cc(CN(C(=O)C3CC3)C3CCCC3)c3nnnn3c2cc1C,·,-1,·,12,2.9*
CCCCC(CC)Cn1c2nc3ccccc3nc2c2c(=N)oc(C)nc21 (configuration not stated),-211,-1,0,3,·
CC(=O)Nc1ccc(NC(=O)COC(=O)c2c(C)nn(-c3ccccc3)c2C)cc1,·,-1,·,2,·
CC(Cc1cccs1)NC(=O)Nc1cccc(Cl)c1 (configuration not stated),-12,-4,-7,5,·
COC(=O)c1c(C)[nH]c(C(=O)/C=C/c2ccccc2)c1C,·,6.2*,·,7,·
CCCCCCCCCn1c2c(c(=N)c3c1CCC3)CCC2,79*,-1,-4,22,1.4
CN(C)C(CNS(=O)(=O)c1ccc(Br)cc1)c1cccnc1 (configuration not stated),11,0,-5,7,-8.9*
O=C(c1ccccc1)N1CCN(Cc2ccccc2)CC1,-7,0,-2,11,-0.93
CC(C)OC(=O)CSc1nnc(-c2cccnc2)n1Cc1ccccc1,13,-1,-6,-5,-0.46
CC1CCN(C(=O)c2[nH]cnc2C(=O)N[C@@H](C)C(=O)OCc2ccccc2)CC1,·,·,·,·,-0.51
CCOC(=O)N1CCN(C(=O)c2ccccc2NC(=O)c2ccc(F)cc2)CC1,·,1,·,-16,·
O=C(Nc1ccc2c(c1)OCO2)C(c1ccc(Cl)cc1)N1CCN(C(=O)c2ccco2)CC1 (configuration not stated),-12,0,-3,-3,2.4*
COc1ccc(S(=O)(=O)NCC(c2cccnc2)N2CCN(c3ccccc3OC)CC2)cc1C (configuration not stated),14,-2,-1,-11,1.3
Cc1ccc(-c2nn3c(C)nnc3s2)cc1NC(=O)c1ccc(-c2ccc(Cl)cc2Cl)o1,·,6.8*,·,-3,-0.52
Cn1c(C(=O)NCCN2CCCCCC2)cc2c(=O)n(C)c3ccccc3c21,-6,-3,-1,1,-0.069
Cc1cccc2sc(NNC(=O)c3ccc(S(=O)(=O)N4CCCC(C)C4)cc3)nc12 (configuration not stated),·,5.2*,·,-1,·
CCC(=O)NNc1ncnc2ccccc12,·,-2,·,-3,·
Cc1ccc(N2C(=O)CC(Sc3ncn[nH]3)C2=O)cc1C (configuration not stated),15,-3,-7,-5,-3.1*
Cc1cc(C)cc(NC(=O)CN2CCCN(S(=O)(=O)c3ccc(Br)s3)CC2)c1,-10,-1,-2,-7,-0.72
CCOC(=O)C1=C(C)OC(N)=C(C#N)C1c1c(C)nn(-c2ccccc2)c1Cl (configuration not stated),·,-2,·,19,-7.4*
SMILES,S1P2 antag,GALR2 agonist,S1P2 ag,GALR2 blocker,DAT uptake mod
CCOCCc1nnc(NC(=O)COC)s1,-11,-1,0,-4,-0.27
O=C(N/N=C/c1c[nH]c2ccccc12)c1[nH]c2ccc(Br)cc2c1-c1ccccc1,·,8.1*,·,13,·
CNc1oc(-c2ccccc2)nc1C#N,·,-2,·,10,-7.8*
C1=C(CCNCC2CCCCC2)CCCC1,2,-1,-1,-4,·
COCC(C)NC(=O)NC1(C(F)(F)F)Oc2ccc(Cl)cc2O1 (configuration not stated),25,-1,-3,-14,-3.2*
C[N+]1=C(/C=C/Nc2ccccc2Cl)C(C)(C)c2ccccc21,·,0,·,4,·
